This is an account of results in PubChem BioAssay (EPA / NIEHS).

Values joined by “and” are separate entries in the source; they are usually repeats but may differ in a detail not shown here. Identical values can stand only once. The source holds several records for some structures; these can differ, active in one and inactive in another. Active and inactive are the calls of the source. The calls were made as follows: active = hit-call score of the fitted dose curve at least 0.9, where 1 is the maximum; inactive = score below 0.9.

Read-out in assay [1]: Plasminogen activator inhibitor-1 (PAI1), SERPINE1 (gene 5054)
Kind of assay: BSK_MyoF_PAI1: BioMAP Diversity Plus: MyoF Assay for Plasminogen activator inhibitor-1 (PAI1) Biomarker Activity (AID 2284256).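 As to outcome: PAI-1 protein level measured by ELISA in fibroblast cultures; PAI-1 read 24 h after compound addition.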 The conditions noted are these: primary human lung fibroblasts. Summed up: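 MyoF lung fibroblasts, human primary; compound 24 h; PAI-1 ELISA; positive-direction fit vs DMSO baseline; parallel SRB total-protein staining for cytotoxicity.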

Read-out in assay [2]: Interleukin-8 (IL8), CXCL8 (gene 3576)
Kind of assay: BSK_MyoF_IL8: BioMAP Diversity Plus: MyoF Assay for Interleukin-8 (IL8) Biomarker Activity (AID 2284261). The conditions noted are these: primary human lung fibroblasts. Put shortly:
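Lung fibroblasts (human primary) → chemical exposure → 24 h → IL-8 measured by ELISA. Signal increase scored versus DMSO control.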

Read-out in assay [3]: Decorin, DCN (gene 1634)
The assay is described as follows: BSK_MyoF_Decorin: BioMAP Diversity Plus: MyoF Assay for Decorin Biomarker Activity (AID 2284265). The settings on record: primary human lung fibroblasts. Summed up: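 ELISA readout of decorin, 24 h post-dosing; primary human lung fibroblast (MyoF) culture; gain-of-signal fit vs DMSO baseline.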

Assay [4] can be described thus: BSK_MyoF_SRB: Viability Assessment in the BioMAP Diversity Plus: MyoF Assay (AID 2284267).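 Also: total protein by SRB absorbance in parallel cultures as cytotoxicity measure.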 The settings on record: primary human lung fibroblasts. Put shortly:
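Read-out is SRB absorbance at 560 nm, reflecting total protein in parallel lung fibroblast cultures harvested 24 h after compound addition. Cells were TCA-fixed (10%) and stained with 0.1% SRB; activity is referenced to DMSO.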

Read-out in assay [5]: Matrix Metallopeptidase 1 (MMP1), MMP1 (gene 4312)
Kind of assay: BSK_MyoF_MMP1: BioMAP Diversity Plus: MyoF Assay for Matrix Metallopeptidase 1 (MMP1) Biomarker Activity (AID 2284268). The settings on record: primary human lung fibroblasts. Summed up:
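Cells: human lung fibroblasts. Exposure: 24 h chemical dosing. Detection: ELISA for MMP1. Analysis: upward fitting against DMSO negative control.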

Read-out in assay [6]: Vascular cell adhesion molecule 1 (VCAM1), VCAM1 (gene 7412)
The assay is described as follows: BSK_BF4T_VCAM1: BioMAP Diversity Plus: BF4T Assay for Vascular cell adhesion molecule 1 (VCAM1) Biomarker Activity (AID 2284249). The conditions noted are these: primary human bronchial epithelial cells with fibroblasts. Summed up:
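Human bronchial epithelial cell and dermal fibroblast co-culture exposed 24 h. VCAM-1 measured by ELISA; parallel SRB total-protein staining for cytotoxicity. Fitted in positive direction relative to DMSO.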

Read-out in assay [7]: Collagen I, COL1A1 (gene 1277)
The assay is described as follows: BSK_hDFCGF_CollagenI: BioMAP Diversity Plus: hDFCGF Assay for Collagen I Biomarker Activity (AID 2284250). The settings on record: primary human foreskin fibroblasts. Summed up: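 Human skin primary fibroblasts dosed with test chemical, harvested at 24 h, Collagen I quantified by ELISA; parallel SRB staining (0.1% SRB after 10% TCA fixation, 560 nm) tracked cytotoxicity.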

Read-out in assay [8]: Interferon-inducible T-cell alpha chemoattractant (ITAC), CXCL11 (gene 6373)
Kind of assay: BSK_hDFCGF_ITAC: BioMAP Diversity Plus: hDFCGF Assay for Interferon-inducible T-cell alpha chemoattractant (ITAC) Biomarker Activity (AID 2284251). The conditions noted are these: primary human foreskin fibroblasts. Put shortly: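 Fibroblasts (human foreskin, primary) are treated with chemical, cultured 24 h, then assayed for I-TAC by ELISA. Overt toxicity is checked in parallel cultures by sulforhodamine B staining of total protein at the same time point.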

Read-out in assay [9]: Plasminogen activator inhibitor-1 (PAI1), SERPINE1 (gene 5054)
The assay is described as follows: BSK_KF3CT_PAI1: BioMAP Diversity Plus: KF3CT Assay for Plasminogen activator inhibitor-1 (PAI1) Biomarker Activity (AID 2284252). The settings on record: primary human keratinocytes with fibroblasts. Summed up: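 ELISA read-out of PAI-1 taken 24 h after chemical treatment of a human skin primary co-culture of keratinocytes and foreskin fibroblasts. Increases over DMSO-treated wells defined activity.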

Read-out in assay [10]: Monocyte Chemoattractant Protein-1 (MCP1), CCL2 (gene 6347)
Kind of assay: BSK_IMphg_MCP1: BioMAP Diversity Plus: IMphg Assay for Monocyte Chemoattractant Protein-1 (MCP1) Biomarker Activity (AID 2284253). The conditions noted are these: primary human endothelial cells with macrophages. Summed up: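 Human venular endothelial cells co-cultured with macrophages; MCP-1 measured by ELISA 24 hours post-dose and fitted against DMSO. Cytotoxicity monitored by SRB total-protein staining in parallel cultures.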

Read-out in assay [11]: Interleukin-8 (IL8), CXCL8 (gene 3576)
The assay is described as follows: BSK_KF3CT_IL8: BioMAP Diversity Plus: KF3CT Assay for Interleukin-8 (IL8) Biomarker Activity (AID 2284254). The conditions noted are these: primary human keratinocytes with fibroblasts. Summed up: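 IL-8 read-out: ELISA, 24 h post-dose, human skin primary co-culture (keratinocytes + foreskin fibroblasts). DMSO = baseline; positive-direction fit.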

Read-out in assay [12]: Macrophage Inflammatory Protein-1 Alpha (MIP1a), CCL3 (gene 6348)
The assay is described as follows: BSK_IMphg_MIP1a: BioMAP Diversity Plus: IMphg Assay for Macrophage Inflammatory Protein-1 Alpha (MIP1a) Biomarker Activity (AID 2284255). The conditions noted are these: primary human endothelial cells with macrophages. Summed up: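 Co-culture of human venular endothelial cells and macrophages exposed to compounds for 24 h; MIP-1a measured by ELISA relative to DMSO. Cytotoxicity assessed in parallel cultures by sulforhodamine B total-protein staining at 560 nm.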

Read-out in assay [13]: CD69, CD69 (gene 969)
The assay is described as follows: BSK_IMphg_CD69: BioMAP Diversity Plus: IMphg Assay for CD69 Biomarker Activity (AID 2284257). The conditions noted are these: primary human endothelial cells with macrophages. Summed up:
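Human venular endothelial cells co-cultured with macrophages; CD69 quantified by ELISA 24 h after compound addition. Activity fitted in the positive direction relative to DMSO baseline; cytotoxicity tracked in parallel cultures via SRB total-protein staining.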

Read-out in assay [14]: Eotaxin 3, CCL26 (gene 10344)
Kind of assay: BSK_BF4T_Eotaxin3: BioMAP Diversity Plus: BF4T Assay for Eotaxin 3 Biomarker Activity (AID 2284258). The conditions noted are these: primary human bronchial epithelial cells with fibroblasts. Summed up:
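Co-culture of human bronchial epithelial cells and dermal fibroblasts, exposed to chemicals for 24 h versus DMSO. Eotaxin-3 quantified by ELISA; cytotoxicity checked in parallel cultures by sulforhodamine B total-protein staining.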

Read-out in assay [15]: Monocyte Chemoattractant Protein-1 (MCP1), CCL2 (gene 6347)
The assay is described as follows: BSK_BF4T_MCP1: BioMAP Diversity Plus: BF4T Assay for Monocyte Chemoattractant Protein-1 (MCP1) Biomarker Activity (AID 2284259). The settings on record: primary human bronchial epithelial cells with fibroblasts. Put shortly: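 Co-culture of bronchial epithelial cells and dermal fibroblasts dosed with chemical; MCP-1 measured by ELISA 24 h later. Activity fitted in positive direction versus DMSO; cytotoxicity checked by SRB staining in parallel cultures.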

Read-out in assay [16]: Intercellular Adhesion Molecule 1 (ICAM1), ICAM1 (gene 3383)
Kind of assay: BSK_BF4T_ICAM1: BioMAP Diversity Plus: BF4T Assay for Intercellular Adhesion Molecule 1 (ICAM1) Biomarker Activity (AID 2284260). The conditions noted are these: primary human bronchial epithelial cells with fibroblasts. Put shortly:
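Co-culture of human bronchial epithelial cells and dermal fibroblasts exposed 24 h to chemical; cell-surface ICAM-1 quantified by ELISA. Parallel SRB total-protein staining assessed cytotoxicity; activity fitted relative to DMSO.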

Read-out in assay [17]: CD90, THY1 (gene 7070)
Kind of assay: BSK_BF4T_CD90: BioMAP Diversity Plus: BF4T Assay for CD90 Biomarker Activity (AID 2284262). The conditions noted are these: primary human bronchial epithelial cells with fibroblasts. Put shortly:
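Co-culture of human bronchial epithelial cells and dermal fibroblasts, 24 h compound exposure. Cell-surface CD90 measured by ELISA relative to DMSO; parallel SRB total-protein staining for cytotoxicity.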

Read-out in assay [18]: Interleukin-8 (IL8), CXCL8 (gene 3576)
The assay is described as follows: BSK_BF4T_IL8: BioMAP Diversity Plus: BF4T Assay for Interleukin-8 (IL8) Biomarker Activity (AID 2284263). The settings on record: primary human bronchial epithelial cells with fibroblasts. Summed up: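 Human bronchial epithelial cells with dermal fibroblasts co-culture; IL-8 measured by ELISA 24 hours after dosing, fitted vs DMSO. Cytotoxicity tracked in parallel cultures by SRB total-protein staining.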

Read-out in assay [19]: Interleukin-1 alpha (IL1a), IL1A (gene 3552)
The assay is described as follows: BSK_BF4T_IL1a: BioMAP Diversity Plus: BF4T Assay for Interleukin-1 alpha (IL1a) Biomarker Activity (AID 2284264). The settings on record: primary human bronchial epithelial cells with fibroblasts. Put shortly: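 Human bronchial epithelial cells co-cultured with dermal fibroblasts, dosed and read at 24 h. Secreted/surface IL-1α quantified by ELISA; gain-of-signal fitted relative to DMSO baseline. Parallel SRB total-protein staining tracked cytotoxicity.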

Read-out in assay [20]: KRT18 (gene 3875)
The assay is described as follows: BSK_BF4T_Keratin818: BioMAP Diversity Plus: BF4T Assay for Keratin 818 Biomarker Activity (AID 2284266). The conditions noted are these: primary human bronchial epithelial cells with fibroblasts. Put shortly:
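Co-culture of human bronchial epithelial cells and dermal fibroblasts, chemical exposure 24 h. Keratin 8/18 measured by ELISA; positive-direction fit vs DMSO. SRB total protein run in parallel cultures for cytotoxicity.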

Regarding `Sc1ccccc1`, the result in assay [1], in assay [2], in assay [3], in assay [4] and in assay [5] was inactive.
In the case of `O=C(O)C(F)(F)C(F)(F)C(F)(F)C(F)(F)C(F)(F)F`, the outcome in [6], in assay [7], in assay [8], in assay [9], in [10] and in assay [11] was inactive. Also, the result in assay [12], in assay [1], in assay [13], in assay [14], in assay [15] and in assay [16] was inactive. In addition, the outcome in assay [2], in [17], in assay [18], in assay [19], in assay [3] and in assay [20] was inactive. Besides, the result in assay [4] and in assay [5] was inactive.
A word on the AC50: it is the concentration giving half of the maximal activity seen. On to `NS(=O)(=O)C(F)(F)C(F)(F)C(F)(F)C(F)(F)C(F)(F)C(F)(F)C(F)(F)C(F)(F)F`, for which the AC50 in assay [6] is 24.8 µM (active) and 23.3 µM (active); in [8] it was 8.34 µM (active) and 8.29 µM (active); in [9], 40.7 µM (active) and 21.7 µM (active); in assay [10], 45.2 µM (active) and 50.4 µM (active); in [11] it was 37.2 µM (active) and 22.3 µM (active); in assay [12], 54.8 µM (active) and 43.3 µM (active). The AC50 in assay [1] is 46.3 µM (active) and 55.1 µM (active); in [13], 10 µM (active); in [14] it was 20.4 µM (active) and 12.6 µM (active); in assay [15], 47.9 µM (active) and 42 µM (active); in assay [16], 47.2 µM (active) and 36 µM (active); in assay [2], 53 µM (active) and 50.7 µM (active). Besides, the AC50 in assay [17] is 30 µM (active) and 21.8 µM (active); in assay [18], 49.2 µM (active) and 48.2 µM (active); in [19], 44.9 µM (active) and 24.2 µM (active); in assay [3], 52.9 µM (active); in assay [20], 44.7 µM (active) and 31.5 µM (active); in assay [4], 43.1 µM (active) and 42.8 µM (active). Moreover, the outcome in assay [7], in assay [13], in assay [3] and in assay [5] was inactive.
Take `O=S(=O)(O)C(F)(F)C(F)(F)C(F)(F)C(F)(F)F`: the outcome in assay [6], in assay [7], in [8], in [9], in [10] and in assay [11] was inactive. The result in [12], in [1], in [13], in [14], in assay [15] and in assay [16] was inactive. Moreover, the result in assay [2], in assay [17], in [18], in assay [19], in [3] and in assay [20] was inactive. Moreover, the outcome in assay [4] and in [5] was inactive.
